Experimental data from PubChem BioAssay (NCI).
The panel holds about 83,000 compounds, 20% with a hit somewhere; the sample as a whole holds those more often.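 Method: cells in 96-well plates; compound added at one concentration; 48 h incubation; percent growth measured; values under 10 scored active.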 Unmarked numbers belong to inactive results. Calls of active or inactive are those of the source.

Legend:
Assay in all cases: NCI-60 one-dose screen, 48 h (100 = growth as untreated, 0 = no growth, -100 = all killed)
Details in all cases: 10 µM unless noted
[1] = test system: NCI-H23 lung
[2] = test system: NCI-H226 lung
[3] = test system: NCI-H322M lung
[4] = test system: HOP-62 NSCLC
[5] = test system: NCI-H460 lung
[6] = test system: HOP-92 NSCLC
[7] = test system: NCI-H522 lung
[8] = test system: A549/ATCC NSCLC
[9] = test system: 786-0 renal
[10] = test system: COLO 205 colon
[11] = test system: DU-145 prostate
[12] = test system: K-562 leukemia
[13] = test system: MALME-3M melanoma
[14] = test system: MDA-MB-231 breast
[15] = test system: RXF 393 renal
[16] = test system: SF-268 CNS
[17] = test system: SF-295 CNS
[18] = test system: SF-539 CNS
[19] = test system: UACC-257 melanoma
[20] = test system: M14 melanoma

Structure (SMILES)	growth [1]	growth [2]	growth [3]	growth [4]	growth [5]	growth [6]	growth [7]	growth [8]	growth [9]	growth [10]	growth [11]	growth [12]	growth [13]	growth [14]	growth [15]	growth [16]	growth [17]	growth [18]	growth [19]	growth [20]
CCOC(=O)C1=C(c2ccccc2)N=C2SC=C(c3ccc(Cl)cc3)N2C1c1ccc(Cl)cc1 (stereo not given)	64.2%	79.5%	88.5%	91.6%	83.3%	69.8%	79.9%	77%	84.4%	76.2%	87.7%	73.8%	87.2%	74.2%	72%	78.8%	88.9%	92.8%	64.9%	82.8%
C=CC[Se]C(=O)Cc1c(C)n(C(=O)c2ccc(Cl)cc2)c2ccc(OC)cc12	-18.2% (active)	-20.5% (active)	-29.5% (active)	-16.6% (active)	-6.72% (active)	-21.6% (active)	8.54% (active)	-5.21% (active)	-50.5% (active)	-32.1% (active)	-35.6% (active)	25.9%	-23.4% (active)	-56% (active)	-57.5% (active)	15.3%	-28.8% (active)	-89.5% (active)	-34.8% (active)	-35.4% (active)
COc1ccc(-c2cc(-c3cc(OC)c(OC)c(OC)c3)c(C#N)c(=O)n2CCCCC(=O)NO)cc1	67.4%	82.3%	75.1%	65%	55.3%	51.9%	54.6%	71.9%	83.7%	84.3%	64.1%	32.6%	33.1%	55.6%	53.1%	87.9%	78.7%	57.7%	71.7%	56.9%
COc1cccc(CNc2ccc3ncnc(Nc4ccc(F)c(Cl)c4)c3c2)c1	69.6%	71.4%	34.1%	82.5%	78%	76.8%	18.6%	53.1%	71.2%	91.3%	54.3%	48.3%	58.1%	68.2%	65.9%	65.6%	79.4%	93.8%	49.2%	72.9%
Cc1ccc(C(=O)c2ccc(CC(=O)N/N=C/c3ccccc3O)n2C)cc1	82.9%	97%	78.9%	76%	76.6%	98.6%	75.2%	86.1%	96.8%	101%	89.6%	84.2%	91.4%	82.6%	89.6%	70.9%	97.7%	89.1%	95.3%	82.9%
COc1ccc(NC(=O)c2sc3nc(C)c(C(=O)/C=C/c4ccccc4)cc3c2N)cc1	63%	65.6%	13.1%	60.8%	6.63% (active)	109%	41.7%	34%	2.08% (active)	72.8%	26.5%	14.4%	97.3%	60.8%	-1.08% (active)	28.7%	48.8%	38.2%	98.3%	61.5%
CSc1nc2ncc([N+](=O)[O-])c(=O)n2[nH]1	104%	97%	110%	98.8%	103%	52.4%	93.8%	101%	108%	119%	110%	104%	101%	108%	105%	98.8%	96.6%	100%	105%	98.4%
NC(N)=NCCCCCNc1noc(Cc2c[nH]c3cc(Br)ccc23)n1	64%	63.2%	77.3%	58.3%	68%	16.2%	47.8%	65.3%	91.7%	64.7%	92.8%	86.4%	47.8%	69.4%	78.3%	33.3%	80.2%	71.8%	65.7%	73.6%
COC(=O)CC[C@H](C)[C@H]1CC[C@H]2[C@@H]3CC[C@@H]4CC5(CC[C@]4(C)[C@H]3CC(=O)[C@]12C)Nc1ccccc1NC5=NC(C)(C)C (stereo not given in full)	72.8%	65.4%	95.6%	84.3%	85.5%	-2.12% (active)	75.8%	82.3%	81.1%	66.4%	90.2%	42.2%	109%	86.7%	84.7%	84.1%	84%	90.8%	77.2%	84.9%
O=C1/C(=C/c2cccc(F)c2)CN(C(=O)C(Cl)Cl)C/C1=C\c1cccc(F)c1	-75.3% (active)	0.29% (active)	-44.1% (active)	-25.8% (active)	-63% (active)	-58% (active)	-80.3% (active)	-28.7% (active)	-77% (active)	-60% (active)	-81.5% (active)	-9.05% (active)	-36.2% (active)	-63.7% (active)	-89.6% (active)	-29.6% (active)	-71.2% (active)	-98.6% (active)	-42.4% (active)	-69.7% (active)
O=c1c2cnn(-c3ccccc3)c2n2c(CN3CCOCC3)nnc2n1-c1ccccc1	108%	104%	108%	78.1%	102%	81.3%	41.2%	76.9%	92.6%	96.5%	105%	88.2%	124%	106%	119%	104%	98.6%	99.2%	101%	98.2%
O=S(=O)(NCCCNc1nccc(-c2c(-c3ccc(F)c(O)c3)nc3occn23)n1)c1ccc(Cl)cc1	70.7%	103%	85.3%	88.3%	62.3%	68.8%	63.1%	72.4%	106%	42.9%	73.5%	45.8%	5.66% (active)	40.4%	30.8%	66.5%	103%	87.5%	33.8%	19.6%
COc1ccc(C(=O)/C=C/c2c(C(F)(F)F)nc3ccccn23)cc1OC	0.445% (active)	79.4%	24%	11.1%	-33.6% (active)	5.04% (active)	10.8%	43.1%	10.3%	-1.6% (active)	4.16% (active)	11.4%	41.5%	26.2%	14.8%	5.35% (active)	0.39% (active)	-13.3% (active)	30.5%	14.8%
COC(=O)c1cc(N=C2NC(=O)/C(=C/C=C/c3ccccc3)S2)ccc1O	37.2%	37.5%	47.2%	44.5%	12.1%	34.3%	19.4%	30.8%	20.4%	9.95% (active)	16.8%	14.4%	65.3%	54.7%	-12.8% (active)	61.7%	20.3%	12.4%	70.9%	11.3%
